Source: PubChem BioAssay AID1159580 (chemical genetic matrix, 2015)
Values joined by “and” are separate entries in the source; they are usually repeats but may differ in a detail not shown here. Identical values can stand only once. The whole screen tested about 5,500 compounds, of which about 2,000 (36%) were called active. Inconclusive results (about 18%) are left out. No stated cut-off is given here; in the data, active means normalized growth mostly below about 0.91 (no sharp cut-off); inconclusive means no clear call, values can overlap the other calls; inactive means mostly above about 0.92. The list shows a part of the results.

Test: chemical genetic growth profiling, strain panel (AID 1159580);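 further: tested at 20 µM; growth read once vehicle control cultures reached saturation at 30 °C; 1 = growth at the plate median or of vehicle wells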
Settings: S. cerevisiae deletion strains, growth OD

Measured: normalized growth

COC(=O)[C@H]1[C@H]2C[C@@H]3c4[nH]c5cc(OC)ccc5c4CCN3C[C@H]2C[C@@H](OC(=O)c2cc(OC)c(OC)c(OC)c2)[C@@H]1OC
inactive: locus YAL013W, strain DEP1, stronger effect = lower value 0.994 | locus YAL021C, strain ccr4, stronger effect = lower value 0.965 | locus YAL026C, strain drs2, stronger effect = lower value 0.974 | locus YAL030W, strain snc1, stronger effect = lower value 0.981 | locus YBL061C, strain skt5, stronger effect = lower value 1 | locus YBR009C, strain hhf1, stronger effect = lower value 1.01 | locus YBR021W, strain FUR4, stronger effect = lower value 0.981 | locus YBR023C, strain chs3, stronger effect = lower value 0.979 | locus YBR171W, strain sec66, stronger effect = lower value 1 | locus YBR229C, strain ROT2, stronger effect = lower value 0.991 | locus YBR231C, strain swc5, stronger effect = lower value 0.987 | locus YBR279W, strain paf1, stronger effect = lower value 0.965 | locus YCL011C, strain gbp2, stronger effect = lower value 0.97 | locus YCL016C, strain dcc1, stronger effect = lower value 0.94 | locus YCL029C, strain bik1, stronger effect = lower value 1.03 | locus YCL069W, strain vba3, stronger effect = lower value 1.01 | locus YCR088W, strain abp1, stronger effect = lower value 0.999 | locus YDL005C, strain med2, stronger effect = lower value 0.98 | locus YDL035C, strain GPR1, stronger effect = lower value 0.979 | locus YDL040C, strain nat1, stronger effect = lower value 0.992 | locus YDL074C, strain BRE1, stronger effect = lower value 0.952 | locus YDL101C, strain DUN1, stronger effect = lower value 1.01 | locus YDL134C, strain PPH21, stronger effect = lower value 1 | locus YDL185W, strain tfp1, stronger effect = lower value 1.02 | locus YDL192W, strain arf1, stronger effect = lower value 1.03 | locus YDR001C, strain nth1, stronger effect = lower value 0.984 | locus YDR069C, strain doa4, stronger effect = lower value 0.963 | locus YDR101C, strain arx1, stronger effect = lower value 1 | locus YDR137W, strain rgp1, stronger effect = lower value 1.04 | locus YDR150W, strain NUM1, stronger effect = lower value 1 | locus YDR159W, strain sac3, stronger effect = lower value 0.968 | locus YDR162C, strain NBP2, stronger effect = lower value 0.991 | locus YDR195W, strain ref2 0.972 | locus YDR297W, strain sur2, stronger effect = lower value 0.984 | locus YDR318W, strain mcm21, stronger effect = lower value 1.01 | locus YDR334W, strain swr1, stronger effect = lower value 0.972 | locus YDR335W, strain msn5, stronger effect = lower value 0.993 | locus YDR388W, stronger effect = lower value 1.01 | locus YDR392W, strain spt3, stronger effect = lower value 0.784 | locus YDR502C, strain sam2, stronger effect = lower value 0.996 | locus YEL003W, strain gim4, stronger effect = lower value 0.977 | locus YEL037C, strain rad23, stronger effect = lower value 1 | locus YEL061C, strain CIN8 (second series), stronger effect = lower value 0.987 | locus YEL061C, strain CIN8, stronger effect = lower value 0.999 | locus YER015W, strain faa2, stronger effect = lower value 0.97 | locus YER016W, strain bim1, stronger effect = lower value 1 | locus YER110C, stronger effect = lower value 1.02 | locus YER111C, strain swi4, stronger effect = lower value 0.996 | locus YER155C, strain BEM2 (second series), stronger effect = lower value 0.931 | locus YER155C, strain BEM2, stronger effect = lower value 1.02 | locus YER167W, strain BCK2, stronger effect = lower value 0.987 | locus YFR010W, strain ubp6, stronger effect = lower value 1.01 | locus YGL078C, strain dbp3, stronger effect = lower value 1 | locus YGL086W, strain mad1, stronger effect = lower value 0.998 | locus YGL167C, strain pmr1, stronger effect = lower value 0.991 | locus YGL173C, strain kem1, stronger effect = lower value 0.983 | locus YGL227W, strain vid30, stronger effect = lower value 0.979 | locus YGL240W, strain doc1, stronger effect = lower value 0.957 | locus YGL248W, strain PDE1, stronger effect = lower value 1 | locus YGL253W, strain hxk2, stronger effect = lower value 1.01 | locus YGR078C, strain PAC10, stronger effect = lower value 0.975 | locus YGR135W, strain pre9, stronger effect = lower value 1.03 | locus YGR229C, strain SMI1, stronger effect = lower value 0.964 | locus YGR252W, strain gcn5, stronger effect = lower value 0.929 | locus YHR013C, strain ard1, stronger effect = lower value 0.92 | locus YHR027C, strain rpn1, stronger effect = lower value 0.953 | locus YHR030C, strain SLT2, stronger effect = lower value 1 and 0.982 | locus YHR079C, strain IRE1 (second series), stronger effect = lower value 1.01 | locus YHR079C, strain IRE1, stronger effect = lower value 0.978 | locus YHR094C, strain hxt1, stronger effect = lower value 1.02 | locus YHR129C, strain ARP1, stronger effect = lower value 1.01 | locus YHR142W, strain chs7, stronger effect = lower value 0.986 | locus YHR200W, strain rpn10, stronger effect = lower value 0.998 | locus YIL066C, strain RNR3, stronger effect = lower value 0.986 | locus YIL073C, strain SPO22, stronger effect = lower value 1.06 | locus YIL125W, strain kgd1, stronger effect = lower value 1 | locus YIR030C, strain dcg1, stronger effect = lower value 1.01 | locus YJL092W, strain hpr5, stronger effect = lower value 0.976 | locus YJL095W, strain BCK1 (second series), stronger effect = lower value 0.965 | locus YJL095W, strain BCK1, stronger effect = lower value 0.996 and 0.977 | locus YJL115W, strain asf1, stronger effect = lower value 0.966 | locus YJL129C, strain trk1, stronger effect = lower value 0.971 | locus YJL134W, strain LCB3, stronger effect = lower value 0.999 | locus YJL154C, strain vps35, stronger effect = lower value 0.986 | locus YJL164C, strain tpk1, stronger effect = lower value 0.988 | locus YJL166W, strain qcr8, stronger effect = lower value 0.981 | locus YJL168C, strain set2, stronger effect = lower value 1.01 | locus YJL187C, strain SWE1 (second series), stronger effect = lower value 0.999 | locus YJR043C, strain POL32, stronger effect = lower value 0.967 | locus YJR066W, strain TOR1, stronger effect = lower value 0.949 | locus YJR075W, strain HOC1, stronger effect = lower value 0.983
